Data taken from PubChem BioAssay (NCATS).
Results filed as inconclusive are left out. Calls of active or inactive are those of the source. Unless noted, calls come from the whole dose curve; as a rule, active = well fitted curve in the direction sought with a large enough effect; inconclusive = small, poorly fitted or top-dose-only effect, or another doubt; inactive = no such curve, though single readings can be large; an effect the other way counts as inactive or inconclusive.

Columns and labels:
[1] = qHTS Assay for Identification of Small Molecule Agonists for Thrombopoietin (TPO) Signaling Pathway (AID 917)
Outline: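 Human TPO receptor–transfected Ba/F3 cells (murine, IL-3-dependent) in IL-3-deficient medium; compounds plus TPO at EC50, 26 pM final; 24 hrs, 37 C; GpIIb-luciferase luminescence after 10 min RT detection.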

[2] = molecular target: Muscarinic acetylcholine receptor M1 (Rattus norvegicus) (UniProt P08482); test: qHTS Assay for Antagonists of Acetylcholine Muscarinic M1 Receptor: Measurement of IP-One Response (AID 944); note: nearly all actives have a fitted effect of over 75% in size
Sequence of Muscarinic acetylcholine receptor M1 (Rattus norvegicus) (P08482 whole entry, looked up): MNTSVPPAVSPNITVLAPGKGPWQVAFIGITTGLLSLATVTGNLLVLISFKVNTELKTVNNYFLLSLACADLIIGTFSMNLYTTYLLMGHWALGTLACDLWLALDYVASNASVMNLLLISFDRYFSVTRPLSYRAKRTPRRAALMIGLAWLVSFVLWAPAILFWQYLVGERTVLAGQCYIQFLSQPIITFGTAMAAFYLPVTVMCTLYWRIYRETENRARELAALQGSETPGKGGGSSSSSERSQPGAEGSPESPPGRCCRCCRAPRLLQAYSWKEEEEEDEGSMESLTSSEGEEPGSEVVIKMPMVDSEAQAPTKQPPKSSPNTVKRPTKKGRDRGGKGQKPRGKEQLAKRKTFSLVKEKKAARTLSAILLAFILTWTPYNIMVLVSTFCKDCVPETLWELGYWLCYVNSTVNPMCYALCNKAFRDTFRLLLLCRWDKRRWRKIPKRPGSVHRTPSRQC
Outline: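 Antagonist mode with rat M1 receptor transfected into CHO cells. Compound is added first for 10 min, carbachol at its EC80 follows for 30 min, and lysis reagents then allow TR-FRET detection of accumulated IP1.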

[3] = molecular target: Pyruvate kinase (Leishmania mexicana) (UniProt Q27686); test: qHTS Validation Assay for Inhibitors of Leishmania Mexicana Pyruvate Kinase (AID 945)
Sequence of Pyruvate kinase (Leishmania mexicana) (Q27686 2-499 E452W): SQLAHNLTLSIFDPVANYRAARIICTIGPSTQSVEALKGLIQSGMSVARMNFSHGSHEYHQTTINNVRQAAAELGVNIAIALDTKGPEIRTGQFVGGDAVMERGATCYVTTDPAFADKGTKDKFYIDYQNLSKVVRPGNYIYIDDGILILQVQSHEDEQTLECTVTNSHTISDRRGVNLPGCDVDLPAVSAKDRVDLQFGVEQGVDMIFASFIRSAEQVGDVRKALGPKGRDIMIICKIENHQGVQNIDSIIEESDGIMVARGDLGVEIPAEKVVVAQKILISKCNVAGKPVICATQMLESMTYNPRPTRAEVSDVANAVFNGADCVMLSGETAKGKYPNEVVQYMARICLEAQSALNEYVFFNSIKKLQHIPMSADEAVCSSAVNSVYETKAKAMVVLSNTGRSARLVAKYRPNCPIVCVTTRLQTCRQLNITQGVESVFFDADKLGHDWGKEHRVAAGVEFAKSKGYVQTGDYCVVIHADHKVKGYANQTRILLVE
Outline: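 Substrate mix (0.5 mM PEP, 0.1 mM ADP, 7 mM MgCl2, 50 mM KCl, pH 7.2 imidazole) received compound by pin tool, then 0.2 nM LmPYK E451W. After 1 h at room temperature, PKLight was added and luminescence measured.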

[4] = molecular target: Pyruvate kinase PKM (Homo sapiens) (UniProt P14618); test: qHTS Assay for Activators of Human Muscle Pyruvate Kinase (AID 954; active = well fitted curve in the direction sought with a large enough effect, not every such curve was filed as active)
Sequence of Pyruvate kinase PKM (Homo sapiens) (P14618 whole entry, looked up): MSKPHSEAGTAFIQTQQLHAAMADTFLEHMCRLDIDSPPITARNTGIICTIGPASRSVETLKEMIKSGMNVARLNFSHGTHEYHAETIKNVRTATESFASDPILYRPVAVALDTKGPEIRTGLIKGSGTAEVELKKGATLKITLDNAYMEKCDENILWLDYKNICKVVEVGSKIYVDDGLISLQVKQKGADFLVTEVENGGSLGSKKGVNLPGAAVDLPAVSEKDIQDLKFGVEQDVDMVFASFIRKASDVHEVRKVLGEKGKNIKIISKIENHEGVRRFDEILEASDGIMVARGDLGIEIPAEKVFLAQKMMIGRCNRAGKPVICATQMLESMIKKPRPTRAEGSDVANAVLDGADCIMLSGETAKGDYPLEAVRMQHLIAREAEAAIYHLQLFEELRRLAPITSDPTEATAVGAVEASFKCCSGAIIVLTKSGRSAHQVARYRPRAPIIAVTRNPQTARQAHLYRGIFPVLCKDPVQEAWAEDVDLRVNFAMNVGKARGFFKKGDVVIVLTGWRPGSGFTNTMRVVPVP
Outline: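 PKM2, human, >95% pure, 0.1 nM; PEP 0.5 mM (Km), ADP 0.1 mM; 50 mM imidazole pH 7.2, 50 mM KCl, 0.01% Tween 20, 0.05% BSA; 1 h RT; luciferase luminescence readout.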

[5] = Cell Viability - LYMP2-001 (AID 921); note: series mostly up to about 92 µM; nearly all actives have a fitted effect of over 70% in size
Outline: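 A lymphoblastoid cell line of human origin was treated with library compounds across a concentration series for 24 hours, and viable cell number was estimated from ATP-driven luciferase light output. Hill modeling gave AC50.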

[6] = MultiTox-Fluor Cytotoxicity Assay - LYMP1-001 - Dead Cells (AID 946);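 note: cells exposed to compound for 16 h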
Outline: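 Seed 2500 LYMP1-001 cells/well, incubate 5 hr at 37 C; add compound, 16 hr at 37 C; add MultiTox-Fluor reagent, 60 min RT; read dead-cell fluorescence Ex/Em=485/520. Normalize to DMSO and 15 uM tetraoctylammonium bromide.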

[7] = MultiTox-Fluor Cytotoxicity Assay - LYMP1-001 - Live Cells (AID 947)
[8] = Cell Viability - LYMP1-002 - Assay at 16 hr (AID 948)
Outline: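 In this qHTS, lymphoblastoid LYMP1-002 cells (human) receive compounds for 16 hr at 37 C. Viability is taken from CellTiter-Glo ATP luminescence, and AC50 derives from standard Hill fits.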

[9] = MultiTox-Fluor Cytotoxicity Assay - LYMP1-002 - Live Cells (AID 955);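 note: cells exposed to compound for 16 hours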
Outline: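 Cells were seeded at 2500 per well and incubated 5 hr. Compounds were then added for 16 hr at 37 C, followed by MultiTox-Fluor reagent for 60 min at room temperature and fluorescence reading of viable-cell protease signal.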

[10] = MultiTox-Fluor Cytotoxicity Assay - LYMP1-002 - Dead Cells (AID 960);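 note: cells exposed to compound for 16 h at 37 °C; nearly all actives have a fitted effect of over 60% in size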
Outline: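 Cells were plated, rested 5 hr, then treated with compound dilution series for 16 hr at 37 C. After adding substrate reagent and 60 min at room temperature, dead-cell protease fluorescence gave concentration-response curves fitted by the Hill equation.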

[11] = MultiTox-Fluor Cytotoxicity Assay - LYMP1-003 - Dead Cells (AID 961);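 note: cells exposed to compound for 16 h at 37 °C; nearly all actives have a fitted effect of over 70% in size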
Outline: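 LYMP1-003 lymphoblastoid, 2500 cells/well, 5 hr settle then 16 hr cpd at 37 C; MultiTox-Fluor reagent 60 min RT; Ex/Em 485/520 dead-cell signal; norm. DMSO = 0%, 15 uM tetraoctylammonium bromide = 100%; Hill AC50.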

[12] = MultiTox-Fluor Cytotoxicity Assay - LYMP1-003 - Live Cells (AID 962);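 note: cells exposed to compound for 16 hours at 37 °C; cytotoxic hits lower the live-cell protease signal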
Outline: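 Acute cytotoxicity is scored as a drop in live-cell protease activity in human lymphoblastoid LYMP1-003 cells after 16 hr compound exposure at 37 C. AC50 values come from Hill-equation modelling of concentration-response data.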

[13] = Cell Viability - LYMP1-003 - Assay at 24 hr (AID 963)
Outline: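 Cytotoxicity is scored as a concentration-dependent fall in ATP-linked luciferase signal in human lymphoblastoid LYMP1-003 cells treated 24 hr at 37 C in complete culture medium.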

[14] = Cell Viability - LYMP1-003 - Assay at 40 hr (AID 964); note: series mostly up to about 92 µM; nearly all actives have a fitted effect of over 60% in size
Outline: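 Luminescent ATP signal (CellTiter-Glo) served as the viability read-out after 40 hr compound treatment of human lymphoblastoid LYMP1-003 cells at 37 C. Decreases in ATP were fitted with the Hill equation to give AC50.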

[15] = Cell Viability - LYMP2-003 (AID 965);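 note: cells exposed to compounds for 24 h before reading; nearly all actives have a fitted effect of over 50% in size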
Outline: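 qHTS, human lymphoblastoid line, 2500 cells/well, complete medium. 24 h drug, 37 C. ATP-based luminescent readout; Hill-fit AC50.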

[16] = Cell Viability - LYMP2-004 (AID 966); note: nearly all actives have a fitted effect of over 65% in size
Outline: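 qHTS cytotoxicity: human lymphoblastoid line, 24 hr compound treatment, 37 C, complete medium. Viability read as cellular ATP via luciferase luminescence; tetraoctylammonium bromide served as positive control.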

[17] = Cell Viability - LYMP2-005 (AID 967); note: series mostly up to about 92 µM
Outline: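 Luciferase-based ATP quantitation served as the viability measure in human lymphoblastoid LYMP2-005 cells exposed to test compounds for 24 h at 37 C in complete culture medium. Potency (AC50) was obtained by fitting concentration-response curves with the Hill equation.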

[18] = Cell Viability - LYMP2-009 (AID 968); note: series mostly up to about 92 µM; nearly all actives have a fitted effect of over 55% in size

Measured: outcome

COc1ccc2c(c1OC)C(=O)OC2[C@H]1c2c(cc3c(c2OC)OCO3)CCN1C (stereo not given in full)
inactive: [1] | [2] | [3]

CN(C)CC[C@H](c1ccc(Cl)cc1)c1ccccn1
inactive: [1] | [3] | [4]

Cc1cc(O)c2c(c1)C(=O)c1cccc(O)c1C2=O
inactive: [5] | [6] | [7] | [8] | [9] | [10] | [11] | [12] | [13] | [14] | [15] | [16] | [17] | [18]
